Bioassay records (PubChem)
This is a sample that favours compounds with a hit; in the whole collection about 1.4% have one here.
uPA surface inh: inhibitors of cell surface uPA generation; cell surface uPA generation assay, qHTS; Potency, µM (highest dose often 38.3 µM), for inactives: at the highest dose activity change, negative = inhibition, hits mostly inhibitors; 330,000 compounds, 0.31% hits; AID 540303; active = well fitted inhibition curve with a large enough effect; inconclusive = small, poorly fitted or top-dose-only effect; inactive = no such curve, though single readings can be large or run the other way; tested in mouse RAW 264.7 cells; also: potency is read from the fitted curve at half-maximal effect; % is scaled to controls: 0 for no effect and ±100 for the full control effect; nearly all actives have a fitted effect of over 55% in size
BRCA1 expr up: BRCA1 expression activation; MCF7-BRCA1-FFLuc reporter, luminescence, 48 h; response scale: scaled: vehicle 0%, 10 µM genistein 100%; Potency, µM (doses to about 46.1 µM), inactives show at the top dose activation, most hits filed as activators; 380,000 compounds, 1.1% hits; AID 624202; also: potency is read from the fitted curve at half-maximal effect; nearly all actives have a fitted effect of over 80% in size
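First, MCF7-BRCA1-FFLuc cells (2000/well) attach for 2 h; next, compounds are pin-added and incubated 48 h at 37 °C; finally, luciferase reagent is added and luminescence read after 15 min.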
p53 reactivator: restores transcriptional activity of mutant p53; H1299 p53-A138V BP100-luciferase reporter, luminescence, 24 h; Potency, µM (doses to about 92.2 µM), without a hit: at the top dose activity change, positive = activation, usual class: activators; 320,000 compounds, 0.063% hits; also: potency is read from the fitted curve at half-maximal effect; % of control where 0% means no effect; nearly all actives have a fitted effect of over 45% in size
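H1299 (p53-null), stable ts p53-A138V + BP100-Luc; 1000 cells/well, Opti-MEM/10% FBS; cpd 4 pt, 1:5; 24 h, 37 deg C, 5% CO2; detection reagent 10 min RT; luminescence.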
IL2 activator: IL-2 activation; IL-2 activation reporter assay, cell-based qHTS; stimulated with anti-CD3/CD4/CD28 beads; in transgenic mouse T cells; 360,000 compounds, 0.065% hits; AID 652025; activation, % (series mostly up to about 46 µM); in the data active = activation above about 50%; inconclusive = mostly about 30% to 49%; also: 0% is about no effect
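Unstimulated transgenic mouse T cells; 60-min compound exposure; bead-based TCR/CD4/CD28 stimulation; 18 h culture, 37 degrees C; dual fluorescence (EGFP, DsRed) plate cytometry.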
TCR activator: activators of T cell receptors; primary human leukocytes, anti-CD3, IL-2 HTRF, 48 h; Potency, µM (titrated, usually from 9.22 µM), for inactives: at the highest dose activation of IL-2 secretion, actives largely listed as activators; 330,000 tested, under 10 active; also: % of control where 0% means no effect
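Human primary leukocytes + a-CD3 beads + cpd, 48 hr; IL-2 in supernatant by HTRF (ex 320nm / em 665nm). No co-stimulatory signal supplied.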
Starred values were filed as active, the others as inactive; [ ] = dose if it differs, or a comment. Unless noted, calls follow the shape of the dose curve; as a rule, active = well fitted curve in the direction sought with a large enough effect; inconclusive = small, poorly fitted or top-dose-only effect, or another doubt; inactive = no such curve, though single readings can be large; an effect the other way counts as inactive or inconclusive.

O=C(Nc1ccc2c(c1)Cc1cc([N+](=O)[O-])ccc1-2)C(F)(F)F was read as uPA surface inh -1.4%, BRCA1 expr up 3.98µM*, IL2 activator -0.2 and TCR activator -5.2%.
`CCOc1ccc(-c2nnn(CCC#N)n2)cc1OC` gave uPA surface inh 0.7%, BRCA1 expr up 0.0%, p53 reactivator -0.9%, IL2 activator 0.1 and TCR activator 2.9%.
For COc1ccc(Nc2oc(-c3cccs3)nc2C#N)cc1 the results were uPA surface inh -8.4%, BRCA1 expr up 1.41µM*, p53 reactivator 7.2%, IL2 activator -0.5 and TCR activator -4.7%.
Screening O=S(=O)(c1ccccc1Br)N1CCN(c2nc(-c3ccccc3)nc3ccccc23)CC1 returned BRCA1 expr up 10.1%.
Screening CSc1ccccc1OCc1cc(C(=O)NC(C)Cc2cccc(C)n2)no1 (centres undefined) returned uPA surface inh 4.9%, BRCA1 expr up inconclusive, p53 reactivator -3.1%, IL2 activator -4.5 and TCR activator 0.8%.
`Cn1cc([N+](=O)[O-])c(C(=O)Nc2ccc3nc(-c4ccccc4)[nH]c3c2)n1` gave uPA surface inh -9.0%, BRCA1 expr up 3.98µM*, p53 reactivator 22.4µM*, IL2 activator 0.5 and TCR activator 1.5%[46.1 µM].
For COc1cccc(CNC(=O)c2ccc(CNS(=O)(=O)c3ccc(C)cc3)cc2)c1 the results were BRCA1 expr up -3.0%.
Screening O=C(/C=C/c1ccc(C(F)(F)F)cc1)OC(C(=O)NC1CC1)c1ccccc1 (centres undefined) returned BRCA1 expr up -2.8%.
Screening Brc1ccc2c(c1)C(C1=NCCN1)c1ccccc1CS2 (centres undefined) returned uPA surface inh 0.501µM*, BRCA1 expr up 0.0%, p53 reactivator -4.8%, IL2 activator -2.9 and TCR activator -1.3%[46.1 µM].
For CSc1ccccc1OCc1cc(C(=O)N(C)Cc2nonc2C)no1 the results were uPA surface inh 2.2%, BRCA1 expr up 11.2µM*, p53 reactivator 17.8%, IL2 activator 0.6 and TCR activator 3.4%.
For c1ccc(COc2ccc(OCCCCN3CCCC3)cc2)cc1 the results were uPA surface inh -6.0%, BRCA1 expr up 8.7%, p53 reactivator 11.2µM*, IL2 activator -0.5 and TCR activator -4.8%[46.1 µM].
`CCN(CC)C(=O)c1sc(NC(=O)c2ccncc2)c(C(=O)OC)c1C` gave uPA surface inh 0.6%, BRCA1 expr up -3.8%, p53 reactivator -3.4%, IL2 activator 0.4 and TCR activator 5.2%[46.1 µM].
Cc1cc(C(=O)NCc2cccs2)cs1 was read as uPA surface inh -3.2%, BRCA1 expr up 10µM*, p53 reactivator 23.8%, IL2 activator -0.4 and TCR activator 0.4%.
For CCC(=O)N1CCc2cc(S(=O)(=O)CCC(=O)Nc3ccc(OC(F)(F)F)cc3)ccc21 the results were BRCA1 expr up -10.9%.
For Cc1cc(C)c(C#N)c(SCC2COc3ccccc3O2)n1 (centres undefined) the results were uPA surface inh 9.8%, BRCA1 expr up -50.2%, p53 reactivator inconclusive, IL2 activator 0.8 and TCR activator -3.1%.
`CSc1ccc(CC(=O)N2CCC(n3nccc3NC(=O)C3CC3)CC2)cc1` gave uPA surface inh -2.1%, BRCA1 expr up 2.82µM*, p53 reactivator 23.9%, IL2 activator -1.8 and TCR activator 3.0%.
Screening Cc1ccc(N=Cc2sc(O)c3ccccc23)c(C)c1 returned uPA surface inh -5.9%, BRCA1 expr up 3.16µM*, p53 reactivator 7.0%, IL2 activator 0.1 and TCR activator 4.7%.
Screening C=CCN1c2ccccc2[C@]23C[C@@H](C(=O)OC)N(C(=O)c4ccc(Br)cc4)C2=NC(C(=O)OC)=C(C(=O)OC)[C@H]13 returned uPA surface inh 5.62µM*, BRCA1 expr up -64.4%, p53 reactivator -2.0%, IL2 activator 0.6 and TCR activator -1.5%.
Screening CCC(C(=O)Nc1ccc(C(=O)OC)cc1)n1nc(-c2ccc(C)cc2)c2c(c1=O)CCCC2 (centres undefined) returned BRCA1 expr up -35.9%.
For COc1cccc(C(=O)Oc2c(Br)cc(Br)cc2/C=N/NC(=O)c2cc(C)[nH]n2)c1 the results were uPA surface inh 3.98µM*, BRCA1 expr up -74.4%, p53 reactivator 6.3%, IL2 activator -4.1 and TCR activator 6.3%.
For COc1ccc(NC(=O)C2CCCN(S(=O)(=O)c3ccc4c(c3)CCCC(=O)N4)C2)cc1OC (centres undefined) the results were BRCA1 expr up -15.3%.
For CC(C)n1c(NCc2nc3ccccc3n2C)nc2ccccc21 the results were uPA surface inh 2.1%, BRCA1 expr up 0.0%, p53 reactivator -2.5%, IL2 activator -1.2 and TCR activator 4.7%.
Screening Clc1ccc(C2=NNC(=NCC3CCCO3)SC2)cc1 (centres undefined) returned uPA surface inh -1.0%, BRCA1 expr up 2.51µM*, p53 reactivator inconclusive, IL2 activator 0.0 and TCR activator 9.8%[46.1 µM].
`Cc1ccc(-c2cc3c(N4CCN(c5cc(C)ccc5C)CC4)nccn3n2)cc1` gave BRCA1 expr up -6.8%.
For O=c1/c(=C\c2cccnc2)sc2nc3ccccc3n12 the results were uPA surface inh -0.5%, BRCA1 expr up 12.6µM*, p53 reactivator inconclusive, IL2 activator 0.1 and TCR activator 1.5%.
For O=C(O)c1ccc(-n2ncc3c2/C(=C/c2cccc([N+](=O)[O-])c2)CC3)cc1 the results were uPA surface inh 4.2%, BRCA1 expr up 6.31µM*, p53 reactivator 13.7%, IL2 activator 1.0 and TCR activator 9.3%.
For O=C(NC1CCCCC1)N1CCc2ccccc21 the results were uPA surface inh -9.6%, BRCA1 expr up 11.2µM*, p53 reactivator inconclusive, IL2 activator -0.5 and TCR activator 0.4%.
`Cc1c(/C=N/Nc2nc3ccccc3[nH]2)c2ccccc2n1C` gave uPA surface inh -7.0%, BRCA1 expr up -63.3%, p53 reactivator -4.5%, IL2 activator -1.0 and TCR activator -8.2%.
For Cc1ccc(CNc2nc3ccccc3n2C)cc1 the results were uPA surface inh 3.98µM*, BRCA1 expr up inconclusive, IL2 activator -1.8 and TCR activator 2.6%.
For CC(=O)c1sc(-c2ccc(Cl)cc2)cc1N the results were uPA surface inh -0.7%, BRCA1 expr up 40.6%, p53 reactivator -1.4%, IL2 activator 0.9 and TCR activator 1.0%.
Screening Cn1nnc2c(N3CCCCC3)ncnc21 returned BRCA1 expr up 0.0%.
Screening COc1ccc(CCNC(=O)c2nn(C)cc2Cl)cc1 returned uPA surface inh -9.6%, BRCA1 expr up 7.94µM*, p53 reactivator 10.8%, IL2 activator -1.6 and TCR activator 0.3%.
For Cc1cc(C(=O)N/N=C/c2cccc(OC(=O)c3cccc(Br)c3)c2)n[nH]1 the results were uPA surface inh -10.8%, BRCA1 expr up 53.5%, p53 reactivator 1.1%, IL2 activator 2.6 and TCR activator -2.4%.
For N/C(=N\OC(=O)CSc1ccccc1)c1cccc([N+](=O)[O-])c1 the results were uPA surface inh 6.5%, BRCA1 expr up 12.6µM*, p53 reactivator inconclusive, IL2 activator -2.2 and TCR activator 0.5%[46.1 µM].
Screening COc1ccc(C(=O)Nc2ccccc2C(=O)NCc2cccnc2)cc1 returned uPA surface inh 7.08µM*, BRCA1 expr up -59.0%, p53 reactivator 23.7%, IL2 activator -0.9 and TCR activator -1.9%.
